Records with an inconclusive call do not appear. The source made the active and inactive calls. Rule for the calls: active = hit-call score of the fitted dose curve at least 0.9, where 1 is the maximum; inconclusive = response in the unintended direction; inactive = score below 0.9.
These molecules were tested against Nucleoli Translocation, AR (gene 367) (UniProt P10275) (assay: UPITT_HCI_U2OS_AR_TIF2_Nucleoli_Antagonist: University of Pittsburgh U2OS Androgen Receptor-Transcriptional Intermediary Factor 2 (AR-TIF2) Antagonism High Content Imaging Assay for Nucleoli Translocation (AID 2283997)).
Source text: UPITT_AR_TIF2_PPIB is a cell-based, high-content imaging assay that uses U2OS, a human osteosarcoma cell line, expressing a human androgen receptor fused to red fluorescent protein and the coactivator TIF2 fused to green fluorescent protein. UPITT_HCI_U2OS_AR_TIF2_Nucleoli_Antagonist is one of four assay components measured from the UPITT_AR_TIF2_PPIB assay. It is designed to make measurements of red fluorescence localized in the nucleolar region of the cell nucleus as detected with high-content fluorescent imaging.Data from the assay component UPITT_HCI_U2OS_AR_TIF2_Nucleoli_Antagonist was analyzed into 1 assay endpoint. This assay endpoint, UPITT_HCI_U2OS_AR_TIF2_Nucleoli_Antagonist, was analyzed in the positive analysis fitting direction relative to DHT as the baseline of activity. Using a type of binding reporter, measures of receptor for loss-of-signal activity can be used to understand the binding at the pathway-level as it relates to the gene AR.
Daughter plates containing 2 uL of 10 mM compounds in DMSO were prepared and replicated from the 384-well Library of Pharmacologically Active Compounds (LOPAC) master plates using the Bravo outfitted with a 384-well transfer head. Aluminum adhesive plate seals were applied with an Abgene Seal-IT 100 (Rochester, NY) plate sealer, and the plates were stored at -20 C in a Matrical MatriMinistore (Spokane, WA) automated compound storage and retrieval system. For screening, LOPAC daughter plates were withdrawn from -20C storage, thawed to ambient temperature, centrifuged 1-2 min at 50 g, and the plate seals were removed before the transfer of 98 uL of serum-free tissue culture medium (SFM) into wells using the BioTek Microflo liquid handler (BioTek, Winooski, VT) to generate a 200 uM intermediate stock concentration of library compounds (2.0% DMSO). The diluted compounds were mixed by repeated aspiration and dispensation using a 384-well P30 dispensing head on the Evolution P3 (EP3) liquid handling platform (PerkinElmer, Waltham, MA) and then 5 uL of diluted compounds was transferred to the wells of assay plates. In the LOPAC screen, compounds were individually tested at a final concentration of 20 uM (0.2% DMSO). After the diluted compounds had been transferred from the daughter plates to the primary HCS assay plates, aluminum adhesive plate seals were applied and the diluted daughter plates were stored frozen at -20C. To confirm active compounds identified in the primary screen, we withdrew the LOPAC daughter plates containing the 200 uM intermediate concentration of library compounds (2.0% DMSO) from -20C storage, thawed them to ambient temperature, centrifuged them for 1-2 min at 50 g, and removed the plate seals. A work list was generated to direct the Multiprobe Janus liquid handling platform (PerkinElmer) to cherry pick 75 uL from the wells of the diluted daughter plates that were flagged active in the primary screen and to reformat these into a 384-well plate hit confirmation daughter plate. Five microliters of primary HCS active compounds was then transferred into triplicate wells of assay plates using a 384-well P30 dispensing head on the Evolution P3 (EP3) liquid handling platform (PerkinElmer). […] Daughter plates containing 2 uL of the serially diluted compounds in DMSO were prepared and replicated from the 384-well serial dilution master plates using the Bravo outfitted with a 384-well transfer head. Aluminum adhesive plate seals were applied and plates were stored at -20C. […] The ImageXpress Ultra (IXU) platform (Molecular Devices LLC, Sunnyvale, CA) and The ImageXpress Micro (IXM) platform were used for imaging.

Nucleoli Translocation, AR (gene 367), sequence (P10275 whole entry, looked up, the tested form may be a part): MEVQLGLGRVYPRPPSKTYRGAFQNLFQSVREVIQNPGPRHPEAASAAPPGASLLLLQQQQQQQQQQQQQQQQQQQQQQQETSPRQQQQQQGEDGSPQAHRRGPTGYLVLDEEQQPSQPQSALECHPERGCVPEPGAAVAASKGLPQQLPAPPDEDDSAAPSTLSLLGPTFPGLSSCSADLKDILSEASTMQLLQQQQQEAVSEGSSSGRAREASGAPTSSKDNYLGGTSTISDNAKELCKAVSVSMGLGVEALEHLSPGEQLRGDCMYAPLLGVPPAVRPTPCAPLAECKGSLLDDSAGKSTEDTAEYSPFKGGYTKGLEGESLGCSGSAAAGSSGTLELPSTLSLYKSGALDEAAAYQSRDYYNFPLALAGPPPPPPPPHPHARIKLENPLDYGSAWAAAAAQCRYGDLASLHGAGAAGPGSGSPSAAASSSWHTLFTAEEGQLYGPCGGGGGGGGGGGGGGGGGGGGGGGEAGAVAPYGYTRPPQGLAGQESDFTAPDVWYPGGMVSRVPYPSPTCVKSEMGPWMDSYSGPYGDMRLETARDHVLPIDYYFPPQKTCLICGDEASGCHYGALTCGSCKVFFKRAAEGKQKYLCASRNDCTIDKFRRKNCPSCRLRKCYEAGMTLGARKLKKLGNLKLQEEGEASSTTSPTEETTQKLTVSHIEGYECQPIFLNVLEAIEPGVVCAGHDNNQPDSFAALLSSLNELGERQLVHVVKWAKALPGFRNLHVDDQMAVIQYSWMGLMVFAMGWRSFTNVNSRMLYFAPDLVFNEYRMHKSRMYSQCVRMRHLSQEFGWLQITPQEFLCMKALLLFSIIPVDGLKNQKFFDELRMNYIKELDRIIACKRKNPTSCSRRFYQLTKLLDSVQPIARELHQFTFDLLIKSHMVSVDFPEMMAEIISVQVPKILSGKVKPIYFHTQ

**Q.** With `CCCOc1sc(C(=O)N2CCC(c3cc(CN)ccc3F)CC2)c(C)c1Br` as the molecule, how does the outcome read?
**A.** inactive

**Q.** Which AC50 does the source give for `CCCCCCCCCCCCc1ccccc1S(=O)(=O)O` here?
**A.** 83 µM (active)

**Q.** Which AC50 does the source give for `CC[C@H](c1ccc(O)cc1)[C@@H](CC)c1ccc(O)cc1` here?
**A.** 50 µM (active)

**Q.** For `O=c1c(-c2ccc(O)cc2)coc2cc(O)ccc12`, which outcome is on record?
**A.** inactive

**Q.** Which AC50 does the source give for `Nc1cccc2c(N)cccc12` here?
**A.** 33.3 µM (active)

**Q.** With `CCC(=C(c1ccc(O)cc1)c1ccc(OCCN(C)C)cc1)c1ccccc1` as the molecule, how does the outcome read?
**A.** inactive

**Q.** With `NC(=O)N1C(=O)C(C(=O)c2cc(Cl)cs2)c2cc(F)c(Cl)cc21` (stereo unspecified) as the molecule, how does the outcome read?
**A.** inactive

**Q.** `Cc1oc(-c2ccccc2)nc1CCOc1ccc(C[C@H](Nc2ccccc2C(=O)c2ccccc2)C(=O)O)cc1` was tested. Which AC50 did it give?
**A.** 67.6 µM (active)

**Q.** For `c1ccc2c(c1)ccc1ccccc12`, which AC50 is on record?
**A.** 33.7 µM (active)

**Q.** How did the outcome turn out when `N#C[C@@H]1CC(F)(F)CN1C(=O)CNC1CC2CCC(C1)N2c1ncccn1` (stereo partly specified) was run?
**A.** inactive

**Q.** With `Oc1cc2ccccc2c2ccccc12` as the molecule, how does the AC50 read?
**A.** 3.25 µM (active)

**Q.** How did the outcome turn out when `CC(=O)CC(C)(C)O` was run?
**A.** inactive

**Q.** With `CCCCC[C@H](O)CC(=O)CCc1ccc(O)c(OC)c1` as the molecule, how does the outcome read?
**A.** inactive

**Q.** How did the AC50 turn out when `O=C(/C=C/c1ccc(O)cc1)CC(=O)/C=C/c1ccc(O)cc1` was run?
**A.** 16.3 µM (active)

**Q.** How did the AC50 turn out when `COc1cc(CCC(=O)CC(=O)CCc2ccc(O)c(OC)c2)ccc1O` was run?
**A.** 26.6 µM (active)

**Q.** With `Cc1cc(CCN2CCN(c3nsc4ccccc34)CC2)cc2c1NC(=O)CC2(C)C` as the molecule, how does the AC50 read?
**A.** 50 µM (active)
